Screening data as filed in PubChem.
Sampled rows, rich in hits. Any-hit rate of the full collection: about 2.4%.
eIF4E-4G inh: inhibitors of eIF4E and eIF4G interaction in translation initiation | TR-FRET eIF4E-eIF4GI(517-606) binding, 2 h | AID 782 | P63073+Q04637 | inhibition, % at 21.7 µM | 220,000 tested, 0.37% active;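 active = inhibition above about 30%, limit read from the data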;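 note: 0% = full FRET control wells and 100% = background wells lacking eIF4GI fragment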
PfM18AAP inh-1: blocks P. falciparum M18 aspartyl aminopeptidase. recombinant PfM18AAP, H-Glu-NHMec fluorogenic cleavage. inhibition, % at 7.35 µM. 290,000 tested, 1.2% active. AID 1822;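 active = inhibition above the campaign mean inhibition over all tested compounds plus 3 SD, cut at about 28% in these data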;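 note: 0% = plate median of test compound wells and 100% = 2 mM ZnCl2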
MLLE-PAM2 inh: inhibitors of microRNA-mediated deadenylation, human PABP1 MLLE binding. GST-MLLE / FITC-PAM2 fluorescence polarization. inhibition, % at 20 µM. P11940. 360,000 tested, 0.36% active; in the data active = inhibition above about 35%, passing the limit was not always enough;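 note: plate controls were DMSO wells with GST-MLLE for no effect and wells lacking GST-MLLE protein for full effect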
PABP polyA inh: blocks human PABP binding to poly(A) RNA. P11940. fluorescence polarization. inhibition, % at 35 µM. 290,000 tested, 1% active. AID 2014;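 note: calls also rest on retests at 20 µM and on dose response follow-up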
PERK inh: inhibitors of human PERK kinase; Q9NZJ5; 220,000 tested, 0.17% active; inhibition, % at 5.6 µM; AID 1416; CHO PERK-DD fusion, SEAP luminescence translation reporter;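 active = inhibition above the mean inhibition of all tested compounds plus 3 SD, set separately per screening campaign, cut at about 2.9% in these data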;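 note: PERK kinase domain activated by AP20187 dimerizer at 100 nM; 0% = DMSO with dimerizer and 100% = rapamycin at 8.4 µM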
eIF4H FP inh: inhibitors of RNA binding by human eIF4H; Q15056; eIF4H fluorescence polarization binding assay; inhibition, % at 35 µM; 290,000 tested, 0.94% active; AID 2012;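 note: calls also rest on retests at 20 µM and on dose response follow-up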
PfM18AAP inh-2: confirmation of Plasmodium falciparum M18 aspartyl aminopeptidase inhibitors | shares compounds with PfM18AAP inh-1 | recombinant PfM18AAP, H-Glu-NHMec fluorogenic cleavage | inhibition, % at 7.35 µM | 2,400 tested, 28% active;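 active = mean inhibition over replicate wells above the hit cutoff set for the earlier primary screen, cut at about 29% in these data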;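 note: 0% = median of test compound wells and 100% = 2 mM ZnCl2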
CTSL1 confirm: counter-screen for PFM18AAP inhibitors: confirmation of human cathepsin L inhibitors | 2,400 tested, under 10 active | inhibition, % at 5.96 µM | purified cathepsin L1, Z-Leu-Arg-MCA fluorescence | shares compounds with PfM18AAP inh-1;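 active = average inhibition across replicates above the hit cutoff set in the earlier primary screen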;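 note: 0% = median of test compound wells and 100% = Z-Phe-Ala-diazomethylketone 1 µM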
Numbers without * were called inactive. Unless noted, the rule behind the calls is not given here.

For O=C1OCCC1Sc1nc(-c2ccccc2)cs1 (centres undefined) the results were eIF4E-4G inh 2, PfM18AAP inh-1 3, MLLE-PAM2 inh 4, PABP polyA inh 0, PERK inh 1 and eIF4H FP inh -5.
`CCN(CCCNC(=O)CN1C(=O)COc2ccccc21)c1cccc(C)c1` gave eIF4E-4G inh -1, PfM18AAP inh-1 49*, MLLE-PAM2 inh -7, PABP polyA inh -8, PERK inh -1, eIF4H FP inh -5, PfM18AAP inh-2 -12 and CTSL1 confirm 2.
`Cc1cc(C)nc(N/N=C/C2=C(N3CCOCC3)C(=C/c3ccccc3)/CC2)n1` gave eIF4E-4G inh -3, PfM18AAP inh-1 36*, MLLE-PAM2 inh -22, PABP polyA inh -3, PERK inh -1, eIF4H FP inh 84, PfM18AAP inh-2 -43 and CTSL1 confirm 7.
`CN(C)/C=C/c1oc2ccc(O)cc2c1[N+](=O)[O-]` gave eIF4E-4G inh 0, PfM18AAP inh-1 36*, MLLE-PAM2 inh -58, PABP polyA inh -4, PERK inh 0, eIF4H FP inh -15, PfM18AAP inh-2 -35 and CTSL1 confirm 11.
`Cc1nnc(N/N=C/c2cccc(OCc3ccc(Cl)c(Cl)c3)c2)n1N` gave eIF4E-4G inh 5, PfM18AAP inh-1 49*, MLLE-PAM2 inh -5, PABP polyA inh 12, PERK inh 0, eIF4H FP inh 5, PfM18AAP inh-2 -37 and CTSL1 confirm 4.
Cc1ccc(-n2cccc2/C=N/n2cnnc2)cc1Cl was read as eIF4E-4G inh -2, PfM18AAP inh-1 39*, MLLE-PAM2 inh -18, PABP polyA inh -5, PERK inh 1, eIF4H FP inh -8, PfM18AAP inh-2 -39 and CTSL1 confirm -4.
`CCNC(=S)NNC(=O)CSc1nc2ccccc2n1C` gave eIF4E-4G inh -8, PfM18AAP inh-1 32*, MLLE-PAM2 inh -18, PABP polyA inh -10, PERK inh 1, eIF4H FP inh -8, PfM18AAP inh-2 2 and CTSL1 confirm -1.
`CCOc1cc(N2CCOCC2)c(OCC)cc1NC(=O)CSc1ncn[nH]1` gave eIF4E-4G inh 4, PfM18AAP inh-1 49*, MLLE-PAM2 inh -5, PABP polyA inh 11, PERK inh 0, eIF4H FP inh -2, PfM18AAP inh-2 -13 and CTSL1 confirm -3.
Screening COC(=O)c1ccc(CNC(=O)CCNC(=O)c2ccco2)cc1 returned MLLE-PAM2 inh 4.
For COC(C/C=C/C(=O)COCc1ccccc1)OC the results were eIF4E-4G inh -2, MLLE-PAM2 inh -8, PABP polyA inh -5 and eIF4H FP inh 0.
Screening COc1ccc(/C=C/C(=O)Nc2ccc(N3CCOCC3)cc2)cc1 returned eIF4E-4G inh -1, PfM18AAP inh-1 6, MLLE-PAM2 inh 0, PABP polyA inh -3, PERK inh 1 and eIF4H FP inh 5.
For O=C(c1ccc(SCc2ccco2)c([N+](=O)[O-])c1)N1CCOCC1 the results were eIF4E-4G inh -5, PfM18AAP inh-1 34*, MLLE-PAM2 inh 11, PABP polyA inh 0, PERK inh -1, eIF4H FP inh -2, PfM18AAP inh-2 -36 and CTSL1 confirm -6.
CC(=O)c1cccc(N(CC(=O)NC2CCCCC2)C(=O)CNC(=O)c2cccs2)c1 was read as PfM18AAP inh-1 -1, MLLE-PAM2 inh 6, PABP polyA inh 8 and eIF4H FP inh -3.
`COc1ccc(C(=O)Nn2cnnc2)c(OC)c1` gave eIF4E-4G inh 3, PfM18AAP inh-1 34*, MLLE-PAM2 inh 2, PABP polyA inh -3, PERK inh 1, eIF4H FP inh 0, PfM18AAP inh-2 7 and CTSL1 confirm 1.
Screening Cc1cc(C)c(C)c(S(=O)(=O)N2CCN(C(=O)c3ccccn3)CC2)c1C returned MLLE-PAM2 inh -6.
`Cc1ccc2sc(NNC(=O)C3COc4ccccc4O3)nc2c1C` (centres undefined) gave eIF4E-4G inh -2, PfM18AAP inh-1 41*, MLLE-PAM2 inh -49, PABP polyA inh 16, PERK inh 1, eIF4H FP inh 9, PfM18AAP inh-2 3 and CTSL1 confirm 3.
Screening C=CCc1c(C)nc(-c2ccccc2)nc1N/N=C(\C)c1ccccc1 returned eIF4E-4G inh 2, PfM18AAP inh-1 37*, MLLE-PAM2 inh 10, PABP polyA inh -3, PERK inh 1, eIF4H FP inh 18, PfM18AAP inh-2 -27 and CTSL1 confirm 0.
`CC(C(=O)Nc1ccc(Cl)cc1)N1C(=O)NC2(CCCC2)C1=O` (centres undefined) gave PfM18AAP inh-1 0, MLLE-PAM2 inh -42, PABP polyA inh -10 and eIF4H FP inh -5.
For O=C(CN1C(=O)NC(c2ccccc2)(c2ccccc2)C1=O)NC1CCCCC1 the results were MLLE-PAM2 inh -6.
CCCc1cc(=O)[nH]c(=S)[nH]1 was read as eIF4E-4G inh -4, PfM18AAP inh-1 44*, MLLE-PAM2 inh 22, PABP polyA inh 2, PERK inh 1, eIF4H FP inh 2, PfM18AAP inh-2 -36 and CTSL1 confirm -6.
Screening Cc1cccc(NC(=O)CCCN2C(=O)C(c3ccccc3)Oc3cccnc32)c1C (centres undefined) returned PfM18AAP inh-1 -11, MLLE-PAM2 inh -18, PABP polyA inh -8 and eIF4H FP inh 5.
`CC/C(Cc1ccccc1)=N/NC(=O)c1cccc(Br)c1` gave eIF4E-4G inh 4, PfM18AAP inh-1 3, MLLE-PAM2 inh -8, PABP polyA inh 10, PERK inh 0 and eIF4H FP inh -1.
`COc1ccc(-n2c(CNC(=O)COc3ccccc3)n[nH]c2=S)cc1` gave eIF4E-4G inh -2, PfM18AAP inh-1 33*, MLLE-PAM2 inh -8, PABP polyA inh -4, PERK inh 2, eIF4H FP inh 0, PfM18AAP inh-2 4 and CTSL1 confirm -1.
COc1ccc(-n2cc(CNCCc3cnc[nH]3)c(-c3cccc(F)c3)n2)cc1 was read as eIF4E-4G inh -2, PfM18AAP inh-1 0, MLLE-PAM2 inh -2, PABP polyA inh -9, PERK inh 0 and eIF4H FP inh -6.
`O=C1/C(=C/c2ccco2)CCc2ccccc21` gave eIF4E-4G inh 3, PfM18AAP inh-1 13, MLLE-PAM2 inh 0, PABP polyA inh -1, PERK inh 0 and eIF4H FP inh 81.
Screening Cc1cccc(NC(=O)CSc2ccc3nnc(-c4cccnc4)n3n2)c1 returned PfM18AAP inh-1 -13, MLLE-PAM2 inh 0, PABP polyA inh 6 and eIF4H FP inh -10.
